# From PubChem BioAssay
# GALK inh: blocks human galactokinase activity | actives 0.007% (n = 270,000) | Potency, µM (doses to about 57.5 µM), for the others: at the highest dose activity change, negative = inhibition, hits mostly inhibitors | AID 1868 | Purified GALK, Kinase-Glo residual ATP luminescence; also: potency is read from the fitted curve at half-maximal effect
# Target sequence (P51570 whole entry, looked up): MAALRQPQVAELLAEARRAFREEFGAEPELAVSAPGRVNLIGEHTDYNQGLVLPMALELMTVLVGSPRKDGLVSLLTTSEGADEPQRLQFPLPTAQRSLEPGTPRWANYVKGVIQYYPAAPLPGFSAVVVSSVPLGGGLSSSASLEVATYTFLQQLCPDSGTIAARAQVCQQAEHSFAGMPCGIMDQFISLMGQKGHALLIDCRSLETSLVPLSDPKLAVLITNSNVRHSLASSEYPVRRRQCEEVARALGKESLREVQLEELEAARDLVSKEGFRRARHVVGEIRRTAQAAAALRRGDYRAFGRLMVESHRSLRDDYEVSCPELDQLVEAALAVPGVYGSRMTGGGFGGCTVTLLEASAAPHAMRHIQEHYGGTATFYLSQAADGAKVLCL
#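 5 nM enzyme, 35 uM ATP, 100 uM galactose, 20 mM HEPES pH8.0, 5 mM MgCl2; 1 h RT; residual ATP by Kinase-Glo Plus luminescence, qHTS format.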
# rTrxR1 inhibitor: rat TrxR1 inhibition | O89049 | recombinant rTrxR1, NADPH fluorescence consumption, selenite substrate | Potency, µM (top dose mostly 114 µM), inactives show at the highest dose activity change, negative = inhibition, hits mostly inhibitors | actives 1% (n = 390,000) | AID 588453; also: potency is read from the fitted curve at half-maximal effect; nearly all actives have a fitted effect of over 65% in size
#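 Rat TrxR1 (90 nM in the dispensed reagent) was pre-reduced with 400 uM NADPH for 5 min at room temperature, then incubated with compound for 15 min. After 400 uM selenite was added, NADPH fluorescence (Ex 340/Em 450 nm) was followed for 8 min.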
# LDHA inh: blocks human lactate dehydrogenase A; P00338; purified LDHA, NADH/diaphorase-resazurin fluorescence; stronger effect = lower value; activity change, % (values are at about 110 or 230 µM); actives 0.15% (n = 480,000); AID 1347041; in the data active = activity change below about -30%; inconclusive = mostly about -25% to -30%;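 also: plate controls were DMSO wells for no effect and wells without enzyme for full effect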
#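 LDH5 2 nM; NADH 0.06 mM, pyruvate 0.2 mM; 200 mM Tris pH 7.4, EDTA, Tween-20; 5 min RT. Detection: diaphorase 0.133 mg/mL + resazurin 37 µM, fluorescence ex540/em590 at 0 and 20 min; normalized to enzyme-free and DMSO wells.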
# TrxR1 substrate: is turned over as a substrate by rat TrxR1; purified TrxR1 substrate turnover, NADPH consumption readout; Potency, µM (doses to about 114 µM), without a hit: at the top dose activity change, negative = substrate turnover; actives 0.01% (n = 390,000); also: potency is read from the fitted curve at half-maximal effect; nearly all actives have a fitted effect of over 50% in size
#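 Rat TrxR1, dispensed at 90 nM, was prereduced with 400 uM NADPH (final) for 5 min at ~22 deg C, then incubated with compound 15 min before 400 uM selenite. A first-read NADPH fluorescence drop versus no-compound background flagged substrates.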
# a7 integrin act: integrin-mediated muscular dystrophy alleviation activation; alpha7betagal myoblasts, beta-gal FDG fluorescence, 48 h; Potency, µM (series often up to 38.3 µM), without a hit: top-dose activation, most hits filed as activators; actives 0.064% (n = 350,000); AID 624291;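 also: potency is read from the fitted curve at half-maximal effect; 100% = response of the positive control SU9516; nearly all actives have a fitted effect of over 60% in size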
#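 Alpha7betagal+/- myoblasts (passage 13) were plated 16-24 hr, then exposed to compounds (1:260 dilution of DMSO stock) for 48 hours at 37C. After MPER lysis, β-galactosidase reporter activity was read as FDG fluorescence (ex 480/em 540) after 30 minutes.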
# PI4K2A inh: blocks human PI4K2A kinase activity. Q9BTU6. actives 0.13% (n = 420,000). activity change, negative = inhibition, % at 76.9 µM. purified PI4K2A, ADP-Glo luminescence, 1 h; stronger effect = lower value; in the data active = activity change below about -50%; inconclusive = mostly about -30% to -49%;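 also: -100% = wells without enzyme as full effect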
#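 ADP-Glo luminescence measured ADP generated by PI4K2A enzyme (4 ug/mL before mixing) with 1.2 mM PI substrate (pre-mix) and 300 microM ATP (pre-mix). Tris pH7.5 buffer with MgCl2, Triton X-100; 1 h reaction at ambient temperature.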
# The depositor's hits bear a star; ? = inconclusive; nt = no result given; [ ] = remark or other dose. This is a sample that favours compounds with a hit; in the whole collection about 1.1% have one here. Unless noted, calls follow the shape of the dose curve; as a rule, active = well fitted curve in the direction sought with a large enough effect; inconclusive = small, poorly fitted or top-dose-only effect, or another doubt; inactive = no such curve, though single readings can be large; an effect the other way counts as inactive or inconclusive. Unless noted, % is scaled to controls: 0 for no effect and ±100 for the full control effect.
SMILES,GALK inh,rTrxR1 inhibitor,LDHA inh,TrxR1 substrate,a7 integrin act,PI4K2A inh
CCOC(=O)C1Nc2ccc(Br)cc2C2C=CCC12 (stereo unspecified),0%,32µM*,3,-2%,-24%,6
Oc1ccc(-c2ccc(O)cc2)cc1,nt,nt,-1,nt,nt,nt
Cn1c(SCc2csc(-c3ccccc3)n2)nnc1C1CC1,nt,nt,-7,nt,nt,nt
COc1ccccc1NC(CC(=O)c1ccccc1)C(=O)OCC(=O)c1ccc(C)c(C)c1 (stereo unspecified),-2%,45µM*,-3,-8%,-12%,8
COc1ccc(C=C2CCc3ccccc3C2=O)cc1,nt,nt,4,nt,nt,-83*
Cc1cc(=O)[nH]c(N/N=C2/CCCC/C2=C\c2ccccc2)n1,9%,40µM*,-1,-2%,-17%,1
CNC(=S)N/N=C(/C)c1ccc([N+](=O)[O-])cc1,nt,nt,1,nt,nt,nt
Cc1nn(-c2ncnc3nc[nH]c23)c2c1C(c1ccc(F)c(F)c1)CC(=O)N2 (stereo unspecified),nt,nt,4,nt,nt,nt
COc1ccc(NC(=O)c2c(NCc3ccc(C)o3)sc3c2CCCCC3)c(OC)c1,nt,20µM*,1,-9%[57.1 µM],nt,-20
CC(=O)c1ccc(NCC(=O)N2N=C(c3ccc(C)o3)CC2c2cccs2)cc1 (stereo unspecified),nt,nt,-15,nt,nt,nt
CCCOc1ccccc1NC(=O)/C=C/C(N)=O,5%,13µM*,-4,8%,-23%,4
COc1ccccc1NC(=O)c1c(NCc2sccc2C)sc2c1CCCCC2,nt,?,9,4%[57.1 µM],nt,-10
O=C(Nc1oc2ccccc2c(=O)c1-c1ccc2c(c1)OCO2)c1ccccc1,nt,nt,-36*,nt,nt,nt
O=C(Nc1cccc(-c2nc3ccccc3s2)c1)c1ccc2c(c1)OCO2,-1%,10%,-2,6%,-17%,0
Clc1cccc[n+]1CCCCCC[n+]1ccccc1Cl,nt,56µM*,nt,-8%,nt,nt
COc1cc(CNc2cccc(F)c2)cc(Br)c1O,3%,13µM*,10,-1%[57.1 µM],-4%,3
CCCS(=O)(=O)N1CCN(c2ccc(N3CCCCC3)nn2)CC1,nt,nt,3,nt,nt,nt
Cc1c(CCOC(=O)c2cc([N+](=O)[O-])cc([N+](=O)[O-])c2)sc[n+]1CC(=O)c1ccccc1,0%,79µM*,1,1%,0%,-6
COc1cc2c(NC3CCN(C)CC3)nc(N3CCCN(C)CC3)nc2cc1OCCCN1CCCC1,nt,50µM*,5,50%,nt,nt
Cc1ccc(Nc2ncnc(N)n2)cc1,0%,7%,-14,-1%,?,-8
CCS(=O)(=O)c1ncc(Cl)c(C(=O)Nc2ccc(S(=O)(=O)N3CCC(C)CC3)cc2)n1,0%,8.9µM*,-1,-1%,0%,-15
O=[N+]([O-])c1cc(F)c2cccnc2c1O,nt,45µM*,13,-15%,-53%,?
O=C(O)C1Nc2ccc(Br)cc2C2C=CCC12 (stereo unspecified),0%,20µM*,-2,-1%,24%,-9
CC[C@@H](C)[C@H](NC(=O)OCc1ccccc1)c1nnc([C@@H](NC(=O)OCc2ccccc2)[C@@H](C)CC)o1,-2%,18%,6,4%,7%,-4
Cc1ccc(-c2nc3cc(C)c(C)cc3nc2-c2ccc(C)cc2)cc1,nt,nt,-2,nt,nt,nt
Cc1ccc(-c2c(C(N)=O)c(C)nc3sc4c(c23)CCC4)cc1,nt,nt,-7,nt,nt,nt
Cc1ccc(-c2csnn2)cc1,nt,23%,-2,-1%,10µM*,-7
CCOc1ccccc1NC(=O)CSc1ccc(-c2sc(C)nc2C)nn1,-1%,-7%,1,-5%,-3%,8
